Bioassay records as filed in PubChem.
HCMV inh = inhibitors of human cytomegalovirus | 410,000 tested, 4.5% active | activity change, negative = inhibition, % at 57.5 µM | HFF cells, HCMV-luciferase reporter, 72 h; stronger effect = lower value; in the data active = activity change below about -60%; inconclusive = no clear call, values can overlap the other calls; inactive = above about -39%
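Cell-based, HFFs, 1000 cells/well, 16 h 37C; cpds in DMSO + HCMV-luc, MOI 1 PFU/cell; 72 h 37C; OneGlo luminescence after 5 min RT; norm. to buffer vs Salinomycin 10uM.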
Marburg entry inh = Marburg virus entry inhibition; Marburg virus pseudotyped entry inhibition, cell reporter; Potency, µM (series often up to 37.8 µM), hits mostly inhibitors; 300,000 tested, 1.8% active; AID 540276; calls by dose curve; tested in HEK293 cells
LASV entry inh = Lassa virus entry inhibition; Lassa virus pseudotype entry inhibition, cell reporter; Potency, µM (series often up to 37.9 µM), most hits filed as inhibitors; 300,000 tested, 1.2% active; AID 540256; calls by dose curve; tested in HEK293 cells; note: nearly all actives have a fitted effect of over 50% in size
HCV inhibitor = inhibitors of hepatitis C virus infection; 340,000 tested, 3.4% active; Potency, µM (top dose mostly 41.8 µM), usual class: inhibitors; Huh7.5.1 HCVcc-Cre infection, luciferase reporter, 44 h; AID 651820; active = well fitted inhibition curve with a large enough effect; inconclusive = small, poorly fitted or top-dose-only effect, or another doubt; inactive = no such curve, though single readings can be large or run the other way
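Cells seeded at 1,000/well and cultured 4 h, then compounds added followed by HCVcc-Cre virus (~0.5 moi). After 44 h further culture, luciferase substrate was added, plates held 15 min at room temperature, and luminescence read for 15 sec.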
FMDV inh = antivirals against foot and mouth disease virus; 410,000 tested, 1.2% active; Potency, µM (doses to about 57.9 µM), usual class: inhibitors; FMDV antiviral cell-based qHTS; calls by dose curve; tested in HEK293T cells; note: read-out not given here; nearly all actives have a fitted effect of over 45% in size
Each line names hits and unclear results; the compound was inactive in the other large screens; ! = not confirmed by another sample. A selection: hits, their analogues and other compounds. The true share with any hit is near 7.9%.

O=C(C=Cc1ccccc1)Nc1cccc(C(=O)NCc2ccccc2)c1	none (no result: HCMV inh, Marburg entry inh, HCV inhibitor, FMDV inh)
COc1cccc(-c2cc(C(F)(F)F)nc(-n3cc(C)cn3)n2)c1	HCV inhibitor 10µM (no result: Marburg entry inh, LASV entry inh)
COc1ccc(-c2nc3scc(CCNS(=O)(=O)c4cccs4)n3n2)cc1	HCMV inh inconclusive (no result: Marburg entry inh, HCV inhibitor)
CCC1CN(CCNC(=O)c2cc(C)nn2CC)Cc2cc(OC)ccc2O1 (stereo not drawn)	none (no result: HCMV inh, Marburg entry inh, LASV entry inh, HCV inhibitor)
CCCCC[C@@H](C)N1C[C@@H](COCc2ccccc2)Oc2cc(N3CC[C@@H](N(C)C)C3)ccc2S1(=O)=O	none (no result: Marburg entry inh, LASV entry inh, HCV inhibitor)
CCC(C)NC(=O)COC(=O)c1csc2c1CCCC2 (stereo not drawn)	FMDV inh 3.55µM (no result: Marburg entry inh, LASV entry inh)
Cc1cc(C(=O)COC(=O)c2ccc(O)cc2O)c(C)n1-c1ccc(OC(F)F)cc1	HCMV inh -63, Marburg entry inh 7.9µM, LASV entry inh inconclusive, HCV inhibitor 10µM, FMDV inh inconclusive
Cc1ccc(-n2ncc3c(SCc4ccccn4)ncnc32)c(C)c1	HCMV inh -101.4, Marburg entry inh inconclusive, LASV entry inh 0.562µM, HCV inhibitor inconclusive, FMDV inh inconclusive
CCSc1nnc(NC(=O)C(CC)(C(F)(F)F)C(F)(F)F)s1	HCMV inh inconclusive, Marburg entry inh inconclusive, LASV entry inh 13µM, FMDV inh inconclusive
O=C(N/N=C/c1sc(N2CCOCC2)nc1-c1ccccc1)c1ccccc1F	LASV entry inh inconclusive, HCV inhibitor inconclusive, FMDV inh inconclusive (no result: HCMV inh)
Cc1c(Cl)cccc1Nc1nc(N)nc(CSCCO)n1	none
C=CCOc1ccccc1CN(C(=O)CCl)c1ccc2c(c1)OCO2	HCMV inh -99, Marburg entry inh inconclusive, HCV inhibitor inconclusive, FMDV inh inconclusive
O=S(=O)(c1cccc(C(F)(F)F)c1)N1CCN(S(=O)(=O)c2ccc3c(c2)OCCO3)CC1	none (no result: HCMV inh, Marburg entry inh, LASV entry inh, HCV inhibitor)
O=C1c2cccc3c(O)ccc(c23)C(=O)N1c1ccc(Cl)cc1	HCMV inh -71.9, LASV entry inh inconclusive, FMDV inh 12.6µM
COC(=O)C12CCC(C)(c3nc4ccccc4nc31)C2(C)C (stereo not drawn)	Marburg entry inh inconclusive
COc1ccc(C(=O)Nc2cccc(/C=C/c3nc4ccccc4c(=O)[nH]3)c2)cc1	HCMV inh -84, HCV inhibitor 1.3µM, FMDV inh inconclusive (no result: Marburg entry inh, LASV entry inh)
c1ccc(OCCOCCOc2ccccc2)cc1	HCV inhibitor 1.1µM
C=CCN1C(c2ccccc2)=CS/C1=C(\C#N)c1nnc2n1CCCCC2	Marburg entry inh inconclusive (no result: FMDV inh)
Cc1cccc(C)c1OCC(=O)NCC1COc2ccccc2O1 (stereo not drawn)	none (no result: Marburg entry inh, LASV entry inh)
COc1ccc(CNC(=O)c2ccc3c(c2)N(Cc2cccc(Cl)c2)C(=O)c2ccccc2S3)c(OC)c1	none (no result: Marburg entry inh, HCV inhibitor)
COc1ccc(-c2nc(CN3CCC(C(=O)NCc4ccc(C)cc4)CC3)c(C)o2)cc1OC	FMDV inh inconclusive (no result: HCV inhibitor)
CCOc1ccc2nc3sc(C(=O)N4CCN(C)CC4)c(N)c3cc2c1	HCMV inh inconclusive, HCV inhibitor 11µM
COc1c(C)cc(S(=O)(=O)NCCc2c(C)[nH]c3ccccc23)c(C)c1C	LASV entry inh inconclusive (no result: HCV inhibitor)
Cc1cccc(-c2cc(C(=O)O)c3c(-c4ccc(F)cc4)[nH]nc3n2)c1	none (no result: Marburg entry inh, HCV inhibitor)
CCOc1ccc(-c2nnc(SCC(=O)NCc3ccc(Cl)cc3)o2)cc1	none (no result: HCV inhibitor)
Cc1ccc(SCC(=O)NC2CCS(=O)(=O)C2)cc1 (stereo not drawn)	HCMV inh -64.7
O=C(c1ccncc1)N1CCC2(CC1)CCN(C(c1ccccc1)c1ccccc1)CC2	none (no result: HCMV inh, Marburg entry inh, LASV entry inh, HCV inhibitor)
CC(=O)NCCNc1ncnc2ccc(-c3ccccc3C#N)cc12	none (no result: HCMV inh, Marburg entry inh, LASV entry inh, HCV inhibitor)
Cc1ccc([C@@H]2CC(=O)[C@@H]3CN(S(=O)(=O)c4ccc(C)cc4)[C@H](c4ccccc4)C[C@@H]3N2S(=O)(=O)c2ccc(Cl)cc2)cc1	none (no result: Marburg entry inh, LASV entry inh, HCV inhibitor)
Cc1cc(C)nc(SCC(=O)Nc2ccc(S(=O)(=O)NC(C)(C)C)cc2)n1	HCMV inh inconclusive, Marburg entry inh inconclusive, HCV inhibitor 11.2µM
Cc1ccc(C(=O)N2CCN3C(=O)c4ccccc4C23c2ccc(Cl)cc2)cc1 (stereo not drawn)	HCMV inh -71, Marburg entry inh inconclusive, LASV entry inh inconclusive, HCV inhibitor 10µM
O=C1NCCCc2c1oc1ccc(O)cc21	HCMV inh -63, Marburg entry inh inconclusive, LASV entry inh inconclusive
O=C(COc1ccc(Br)cc1)NCCCn1ccnc1	HCMV inh inconclusive (no result: Marburg entry inh, LASV entry inh)
CCC(CC)C(C(=O)NCc1ccccc1)N1CCN(CCN2CCOCC2)CC1 (stereo not drawn)	none (no result: Marburg entry inh, LASV entry inh, HCV inhibitor)
COc1ccccc1C(=O)Nc1ccc2c(c1)CCCN2C(=O)c1cccs1	HCMV inh -60.4, Marburg entry inh inconclusive, LASV entry inh inconclusive, HCV inhibitor inconclusive
O=C(Nc1cccc(S(=O)(=O)N2CCCCCC2)c1)c1cc(=O)c2ccccc2o1	Marburg entry inh inconclusive, HCV inhibitor inconclusive, FMDV inh 20µM
COc1ccc(CC2=CC(=O)c3ccccc3C2=O)cc1	HCMV inh -97, HCV inhibitor 22µM, FMDV inh inconclusive (no result: Marburg entry inh, LASV entry inh)
COc1ccccc1N1CCN(C(=O)CSc2nnnn2C2CC2)CC1	none
CCCCCCc1ccc(N2C[C@H](Cc3ccccc3)[C@@H](CC(=O)NCc3ccc(OC)cc3)C2=O)cc1	HCV inhibitor 2.82µM (no result: Marburg entry inh, LASV entry inh)
Cc1ccc(Cc2c(C)nc3nc(SCC(=O)NCCN4CCCCCC4)nn3c2C)cc1	none (no result: Marburg entry inh, LASV entry inh, HCV inhibitor, FMDV inh)
COc1cccc(C(=O)Nc2ccc(F)cc2F)c1	none
Cc1nc(CSc2nc3[nH]ncc3c(=O)n2-c2ccccc2)cs1	Marburg entry inh inconclusive
COCOc1cc(O)c2c(=O)c(OCOC)c(-c3ccc(OCOC)c(OCOC)c3)oc2c1	HCMV inh -71 (no result: Marburg entry inh, LASV entry inh)
COc1ccc(OC)c(NC(=O)NNS(=O)(=O)c2ccc(C)cc2C)c1	HCMV inh -62
CC(C)(C)N(NC(=O)c1ccccc1)C(=O)c1ccc(C(=O)N(NC(=O)c2ccccc2)C(C)(C)C)cc1	HCMV inh -60.0
CSc1ccc(-c2nc(CSCC(=O)NC3CC3)c(C)o2)cc1	HCV inhibitor inconclusive (no result: Marburg entry inh, LASV entry inh)
c1ccc(Nc2nc(N3CCOCC3)nc(N3CCOCC3)n2)cc1	Marburg entry inh inconclusive, HCV inhibitor inconclusive, FMDV inh inconclusive
CCOC(=O)Nc1ccc(NS(=O)(=O)c2ccc(C)cc2)cc1	LASV entry inh 12µM, HCV inhibitor inconclusive
C=CCC[C@H](Cc1ccc(F)cc1)C(=O)O[C@H](CNC(=O)[C@@H](CC=C)CC(=O)N(CCO)Cc1ccccc1)c1ccccc1	HCV inhibitor inconclusive, FMDV inh 40µM (no result: Marburg entry inh, LASV entry inh)
COc1ccc(NC(=O)CCC2CCCCC2)cc1S(=O)(=O)N1CCCCC1	HCMV inh -82, Marburg entry inh inconclusive, LASV entry inh inconclusive, HCV inhibitor inconclusive
COc1ccc(C(=O)N/N=C/c2sc3ccccc3c2O)cc1	Marburg entry inh inconclusive, LASV entry inh inconclusive, HCV inhibitor inconclusive (no result: HCMV inh)
